Data as given in PubChem BioAssay (NCI).
About 83,000 compounds went through this panel and 20% of them were active in at least one assay; those are over-represented in the sample as a whole.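 In brief: 96-well plates, 48 h treatment, single concentration, percent growth endpoint.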 Unmarked numbers belong to inactive results. Activity calls are given as the source filed them.

test system: MOLT-4 leukemia; experiment: NCI-60 one-dose screen, 48 h (100 = growth as untreated, 0 = no growth, -100 = all killed); conditions: 10 µM unless noted
Protocol: Growth inhibition of the MOLT-4 human tumor cell line is measured as a screen for anti-cancer activity. Cells are grown in 96 well plates and exposed to the test compound for 48 hours. Compounds are tested at a single concentration, which is 10^-5 M for most compounds. The reported endpoint is percent growth (GI% or GIPRCNT), where numbers from 0 - 100% represent growth inhibition, and numbers from -100% - 0 represent cell death. For example, a value of 40 represents 60% growth inhibition. A value of 0 means no net growth occurred over the course of the experiment. A value of -40 indicates 40% of cells at the beginning of the experiment died by the end of the experiment. A value of -100 means all cells are dead at the end of the experiment.
NCI-60 Human Tumor Cell Lines Screen was performed using the standard one-dose NCI protocol, which is described in more detail at https://dtp.cancer.gov/discovery_development/nci-60/default.htm.
Compounds with GIPRCNT values below 10 were considered active. Activity score was based on GIPRCNT using the following formula: […]
Score is 0 for GIPRCNT values of 100 or above, 50 for GIPRCNT values of 0, and 100 for GIPRCNT values of -100.

Question: How did the growth turn out when `CN(C)c1cnccn1` was run?
Answer: The growth was 93.7%.

Question: Which growth does the source give for `COc1ccc(/C=C2\COc3ccc(O)cc3C2=O)c(OC)c1` here?
Answer: The growth was 36.8%.

Question: `CCOC(=O)c1c(C)nc2c(c1N)/C(=C/c1cc(OC)c(OC)c(OC)c1)C(=O)N2c1ccc(OC)cc1` was tested. Which growth did it give?
Answer: Its growth is 17.6%.

Question: How did the growth turn out when `Oc1ccccc1-c1nc2ccccn2c1NCCN1CCOCC1` was run?
Answer: Its growth is 97.5%.

Question: Which growth does the source give for `CCOC(=O)C1=C(C)NC(SCc2nnc(-c3ccc(Cl)cc3)o2)=NC1c1ccc(Cl)cc1Cl` (stereo not given) here?
Answer: Its growth is 11.3%.

Question: For `CCN(CC)CCOC(=O)N1c2ccccc2Sc2ccccc21`, which growth is on record?
Answer: Its growth is 96.1%.

Question: How did the growth turn out when `O=C1Nc2ccccc2SC1c1ccccc1Cl` (stereo not given) was run?
Answer: The growth was 86.4%.

Question: `C#C[C@]1(O)CC[C@H]2[C@@H]3CC=C4c5sc(N=C(N)N)nc5CC[C@]4(C)[C@H]3CC[C@@]21C` was tested. Which growth did it give?
Answer: Its growth is -8.43% (active).

Question: With `COc1cccc(-c2nc3sccn3c2-c2ccnc(NCCNS(=O)(=O)c3c(Cl)cccc3Cl)c2)c1` as the compound, how does the growth read?
Answer: Its growth is 33.7%.

Question: `Cc1cc(NS(=O)(=O)c2ccccc2)c(OS(=O)(=O)c2ccccc2)cc1C` was tested. Which growth did it give?
Answer: The growth was 88.5%.

Question: Which growth does the source give for `O=C1CSC(c2ccccc2)N1c1ccccc1` (stereo not given) here?
Answer: Its growth is 107%.

Question: How did the growth turn out when `CC(C)(C)N1CC(OC(N)=O)C1` was run?
Answer: The growth was 133%.

Question: For `CCOC(=O)c1nnn(C(Cc2ccccc2Cl)C(=O)OCC)c1C` (stereo not given), which growth is on record?
Answer: The growth was 94.6%.

Question: How did the growth turn out when `N[C@@H]1CCC[C@H]1NCCCCN1C(=O)c2cccc3cccc(c23)C1=O` was run?
Answer: The growth was 30.8%.

Question: With `COc1ccc(-c2nc3sccn3c2/C=C/C(=O)c2c[nH]c3ccccc23)cc1` as the compound, how does the growth read?
Answer: The growth was -5.59% (active).

Question: `Cc1nn(-c2ccccc2)c2c1C(c1ccc([N+](=O)[O-])cc1)C(C#N)=C(N)O2` (stereo not given) was tested. Which growth did it give?
Answer: The growth was 101%.

Question: `C/C(Cc1ccc(Cl)cc1)=C(/c1ccc(Cl)cc1)c1ccc(OCCN(C)C)cc1` was tested. Which growth did it give?
Answer: The growth was 31.7%.

Question: For `CCOc1ccc2nc(-c3cccc(OCC(=O)NC(C)C)c3)nc(Nc3ccc(-c4cn[nH]c4)cc3)c2c1`, which growth is on record?
Answer: Its growth is 5.6% (active).

Question: With `Cc1ccc(C)c2c1C(=O)OC2=O` as the compound, how does the growth read?
Answer: Its growth is 3.4% (active).

Question: `N=c1ccn2c(n1)OC1C(O)C(CO)OC12` (stereo not given) was tested. Which growth did it give?
Answer: The growth was 108%.

Question: With `O=C1Nc2ccccc2/C1=N/N=C/c1ccc(OC2OC(CO)C(O)C(O)C2O)cc1` (stereo not given) as the compound, how does the growth read?
Answer: Its growth is 112%.

Question: Which growth does the source give for `Clc1ccc(/C=C/c2nc(Nc3ccc(Cl)cc3)c3ccccc3n2)cc1` here?
Answer: Its growth is 98.2%.

Question: Which growth does the source give for `COc1ccc(/C=C2\COc3ccc(O)cc3C2=O)cc1OC` here?
Answer: The growth was 48%.

Question: How did the growth turn out when `O=C(NCCOCCOCCOCCNC(=O)c1cc2c(o1)C(=O)c1ccccc1C2=O)NC12CC3CC(CC(C3)C1)C2` was run?
Answer: The growth was 12.1%.

Question: `CCN(CCO)CC(=O)c1cc(Cl)cc(Cl)c1Cl` was tested. Which growth did it give?
Answer: Its growth is 90.5%.

Question: Which growth does the source give for `COc1ccc(/C=N/NC(=O)Cn2c(-c3ccc(S(C)(=O)=O)cc3)nc3cc(Cl)ccc32)cc1` here?
Answer: The growth was 12.9%.

Question: For `COC(=O)CCCNC(=O)C(=O)c1c(O)c(O)c(C(C)C)c2cc(C)c(-c3c(C)cc4c(C(C)C)c(O)c(O)c(C(=O)C(=O)NCCCC(=O)OC)c4c3O)c(O)c12`, which growth is on record?
Answer: The growth was 8.94% (active).

Question: Which growth does the source give for `Cc1ccc(NC(=O)C(Cl)Cl)cc1` here?
Answer: Its growth is 14.2%.

Question: Which growth does the source give for `O=c1[nH]c(=O)n(C2CC(O)C(CO)O2)cc1CO` (stereo not given) here?
Answer: The growth was 87.7%.

Question: With `CCCNCC(=O)Nc1ccc(C(=O)OC(C)(C)CC)cc1` as the compound, how does the growth read?
Answer: The growth was 89.7%.

Question: `CC(C)OCCCNCC(=O)Nc1ccc(S(=O)(=O)c2ccc(NC(=O)CNCCCOC(C)C)cc2)cc1` was tested. Which growth did it give?
Answer: The growth was 78.1%.

Question: `CCN(CC)CCOC(=O)Nc1ccccc1Cl` was tested. Which growth did it give?
Answer: The growth was 94.7%.

Question: Which growth does the source give for `O=C(CC1Sc2ccccc2NC1=O)NNc1ccc(F)cc1` (stereo not given) here?
Answer: Its growth is 45.8%.

Question: For `CCOc1cc(C2C(Cl)C(=O)N2n2cnnc2)ccc1O` (stereo not given), which growth is on record?
Answer: The growth was 100%.

Question: `Cc1nc(Nc2ccc(NC(=S)Nc3ccccc3)cc2)c2ccccc2n1` was tested. Which growth did it give?
Answer: Its growth is 85.6%.

Question: Which growth does the source give for `COc1ccc(OC)c(/C=C2\COc3ccc(O)c(O)c3C2=O)c1` here?
Answer: The growth was 4.32% (active).

Question: How did the growth turn out when `O=C(c1ccccc1)c1ccc(Cl)c([N+](=O)[O-])c1` was run?
Answer: Its growth is 11.9%.

Question: `COc1ccc(-c2cncnc2N)cc1OC` was tested. Which growth did it give?
Answer: Its growth is 105%.

Question: For `COc1cc(/C=C/C(=O)c2cccc(-n3cc(-c4ccc(Cl)cc4)[nH]c3=O)c2)cc(OC)c1OC`, which growth is on record?
Answer: Its growth is 26.8%.

Question: Which growth does the source give for `CC(=O)c1ccc2c(c1)CCN2` here?
Answer: Its growth is 94.2%.
